High-throughput results (PubChem BioAssay)
Shown are actives, neighbours in structure and some others; about 8.1% of the full set was active somewhere.
Gal4-VP16 FLuc – counter-screen for ROR gamma inhibitors: Gal4-VP16 reporter; actives 3.5% (n = 310,000); Drosophila S2 Gal4-VP16 UAS-luciferase, luminescence, 20 h; AID 2546; Potency, µM (highest dose often 53.6 µM), most hits filed as inhibitors;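 also: Gal4-VP16 expression switched on by copper sulfate through the metallothionein promoter; nearly all actives have a fitted effect of over 50% in size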
ClpP mod – qHTS Assay for Activators of ClpP; purified B. subtilis ClpP, FRET peptide cleavage, 20 min; ATP-dependent Clp protease proteolytic subunit (Bacillus subtilis (strain 168)), P80244; Potency, µM (highest dose often 57.5 µM); actives 1.9% (n = 340,000); active = well fitted falling curve with a large enough effect; inconclusive = small, poorly fitted or top-dose-only effect; inactive = no such curve, though single readings can be large or run the other way; also: the source files actives as falling curves though it sought activators and does not explain the sign; nearly all actives have a fitted effect of over 65% in size
Target sequence (P80244 whole entry, looked up): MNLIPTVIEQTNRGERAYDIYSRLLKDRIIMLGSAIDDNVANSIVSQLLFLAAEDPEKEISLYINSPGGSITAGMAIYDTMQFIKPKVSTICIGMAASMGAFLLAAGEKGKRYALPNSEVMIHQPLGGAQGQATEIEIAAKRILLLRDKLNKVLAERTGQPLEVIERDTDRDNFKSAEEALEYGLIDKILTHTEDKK
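Buffer: 100 mM Tris/HCl pH8, 100 mM KCl, 0.05% low protease BSA, 2.5% glycerol, 0.01% Tween-20. ClpP 10 microg/mL final; 20 min RT; delta FRET normalized to ADEP and DMSO controls.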
Sfp PPTase inh – blocks B. subtilis Sfp PPTase activity; Q9F4F7; actives 3.5% (n = 310,000); Biochemical Sfp PPTase activity, qHTS; Potency, µM, most hits filed as inhibitors; AID 1490;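 also: the enzyme is Sfp with the accession as filed and its product quenches rhodamine fluorescence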
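Buffer: 50 mM Hepes-Na pH 7.6, 10 mM MgCl2, 0.01% Nonidet P-40, 0.01% BSA. Enzyme 15 nM, pre-exposed to compound 15 min; substrates then added and fluorescence change tracked over 30 min.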
PINK1 modulator – PINK1 expression modulation; AID 624263; actives 0.2% (n = 410,000); PINK1 immunofluorescence, high-content cytometry, 24 h; Potency, µM (series often up to 76.6 µM), most hits filed as activators; active = well fitted activation curve with a large enough effect; inconclusive = small, poorly fitted or top-dose-only effect; cell line not stated here; also: nearly all actives have a fitted effect of over 65% in size
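Measures PINK1 amount and localization on or inside mitochondria by immunofluorescence. Stable cells get compounds at 5 concentrations for 24 hours before fixation and staining; CCCP controls included.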
Epigenetic reg – regulators of epigenetic silencing causing reporter derepression in mouse cells | murine LDR cells, GFP reporter derepression, 30 h | actives 0.2% (n = 280,000) | AID 1865 | Potency, µM (series often up to 53.9 µM), most hits filed as activators; also: nearly all actives have a fitted effect of over 60% in size
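Reporter derepression read as number of fluorescent GFP-positive objects, 20-120 um in size, counted by laser-scanning cytometer. Mouse LDR line with an epigenetically silenced CMV-GFP locus; compound incubation 30 h, 37 C.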
RORgamma inh – blocks mouse ROR gamma transcriptional activity. Drosophila S2 Gal4-RORgamma UAS-luciferase reporter, 20 h. Potency, µM (series often up to 53.6 µM), usual class: inhibitors. AID 2551. P51450. actives 5.4% (n = 310,000); also: nearly all actives have a fitted effect of over 60% in size
Target sequence (P51450 whole entry, looked up, the tested form may be a part): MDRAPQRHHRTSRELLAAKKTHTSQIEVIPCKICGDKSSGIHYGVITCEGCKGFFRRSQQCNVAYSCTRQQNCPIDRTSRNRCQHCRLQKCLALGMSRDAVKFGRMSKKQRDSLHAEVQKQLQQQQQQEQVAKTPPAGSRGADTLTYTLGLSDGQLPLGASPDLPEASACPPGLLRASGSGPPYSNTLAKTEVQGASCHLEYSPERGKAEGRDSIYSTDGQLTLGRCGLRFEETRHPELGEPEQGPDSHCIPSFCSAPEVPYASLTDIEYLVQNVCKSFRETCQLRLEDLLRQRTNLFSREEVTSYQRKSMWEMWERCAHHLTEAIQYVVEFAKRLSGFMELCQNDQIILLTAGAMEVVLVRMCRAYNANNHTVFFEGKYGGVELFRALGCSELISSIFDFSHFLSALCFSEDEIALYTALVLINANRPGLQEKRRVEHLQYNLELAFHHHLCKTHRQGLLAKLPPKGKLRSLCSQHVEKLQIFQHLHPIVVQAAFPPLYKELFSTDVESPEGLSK
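Drosophila S2 cells stably expressing Gal4-DBD/mouse RORγ fusion under metallothionein promoter plus UAS-luciferase; compound 1 h, then 700 uM CuSO4 induction for 20 h at ambient temperature; inhibition read as reduced luminescence.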
Numbers stand for hits; . = inactive; ? = inconclusive; / = no result given; ! = not active in a repeat; [ ] = dose if it differs, or a comment. Unless noted, calls follow the shape of the dose curve; as a rule, active = well fitted curve in the direction sought with a large enough effect; inconclusive = small, poorly fitted or top-dose-only effect, or another doubt; inactive = no such curve, though single readings can be large; an effect the other way counts as inactive or inconclusive.

SMILES | Gal4-VP16 FLuc | ClpP mod | Sfp PPTase inh | PINK1 modulator | Epigenetic reg | RORgamma inh
COc1ccc(/C=C2\COc3ccccc3C2=O)cc1OC | ? | . | . | . | ? | ?
CN1c2ccsc2/C(=N/NC(=O)c2c(F)cccc2F)CS1(=O)=O | 5.01µM | . | . | . | . | 3.16µM
CCC1(c2ccc(Cl)cc2)NC(=S)N(c2ccc(C)cc2)N1 (centres undefined) | . | . | ? | . | . | 1.78µM
COc1cc(/C=C2/SC(=O)NC2=O)ccc1OC(=O)c1ccco1 | . | . | . | . | / | .
Cc1c(N/N=C(\C#N)C(=O)c2ccc(Cl)cc2)c(=O)n(-c2ccccc2)n1C | 3.5µM | . | . | . | . | 7.1µM
CCOC(=O)c1ccc(-n2c(CN3CCN(CC)CC3)nc3ccc([N+](=O)[O-])cc3c2=O)cc1 | . | . | . | . | . | .
CCn1c(COc2ccccc2)nc2ccccc21 | ? | . | . | . | . | ?
Cc1cc(C)c2nc(C(F)(F)F)nc(N3CCN(C(=O)c4ccco4)CC3)c2c1 | 0.891µM | . | . | . | . | 1µM
CC1=C(C(=O)OCC(C)C)C(c2cccs2)NC(=S)N1 (centres undefined) | 2.51µM | . | . | . | . | 11.2µM
O=C(COc1ccccc1)Nc1ccccc1C(=O)OCc1cc(=O)n2nc(C3CC3)sc2n1 | / | . | / | . | . | /
CCOC(=O)/C(=C\c1ccc(OC)c(OC)c1)C(=O)c1cccnc1 | . | / | . | . | / | .
C/C(N)=C(/C#N)C(=O)CSc1nc2cc(Cl)ccc2c(=O)n1Cc1ccco1 | . | . | ? | . | . | .
O=C(CO)N/N=C/c1c2ccccc2cc2ccccc12 | . | / | . | . | . | .
CN1C(=O)C(O)(CC(=O)/C=C/C=C/c2ccccc2)c2ccccc21 (centres undefined) | . | . | ? | . | . | .
Cc1onc(-c2ccccc2)c1C(=O)NNC(=S)NC(=O)/C=C/c1cccs1 | 4.5µM | . | . | . | . | 3.5µM
Fc1ccc(-c2nnc(-c3ccc(F)cc3)o2)cc1 | ? | . | . | . | / | .
Oc1ccc(N=C/C=C/c2cccc(Br)c2)cc1-c1nc2ccccc2s1 | 7.9µM | . | ? | . | . | ?
C/C(=N\NC1=NCCN1)c1ccc(Cl)cc1 | . | / | . | . | . | .
Cc1ccc(Oc2nc3ccccn3c(=O)c2/C=C(\C#N)c2nc3ccccc3s2)c(C)c1 | / | . | / | . | . | /
O=C1C(=O)N(CCN2CCOCC2)C(c2ccc([N+](=O)[O-])cc2)/C1=C(/O)c1ccc2c(c1)OCO2 (centres undefined) | 11.2µM | . | . | . | / | 7.94µM
Cc1ccc(NC(=O)CC2S/C(=N/N=C3/NC(=O)CS3)NC2=O)cc1 (centres undefined) | . | . | . | . | . | ?
Cc1ccc(NC(=O)CN2C(=O)N/C(=C/c3cccn3-c3ccc(C(=O)O)cc3)C2=O)cc1 | . | . | 50µM | . | . | .
CCCc1nc2sc(C(=O)OCC)c(N)c2c2c1COC(C)(C)C2 | . | . | . | . | . | .
O=C(NCc1ccccn1)c1cc(-c2ccc(Br)cc2)nc2ccccc12 | . | ? | . | . | . | .
CCOC(=O)c1ccccc1NC(=O)COC(=O)c1ccc(OCC(=O)N2CCOCC2)c(OCC)c1 | / | . | / | . | / | /
SMILES | Gal4-VP16 FLuc | ClpP mod | Sfp PPTase inh | PINK1 modulator | Epigenetic reg | RORgamma inh
CC1=[N+](C)c2ccc3ccccc3c2C1(C)C | 2.5µM | . | ? | ? | . | ?
CCC[n+]1cn(/C(C(=S)Nc2cccc(Cl)c2C)=C(/[O-])c2ccc(OC)c(OC)c2)c2ccccc21 | ? | . | . | . | . | 14µM
COc1ccccc1C(=O)NC1(C(F)(F)F)C(=O)Nc2c1c(=O)[nH]c(=O)n2-c1ccccc1 (centres undefined) | / | . | / | . | . | /
Cc1cc(C)n(-c2nc(C)nc(NCc3ccccc3)n2)n1 | 5.6µM | . | . | . | . | 1.6µM
O=C(CC1CCCCC1)Nc1nc2ccccc2s1 | . | / | . | . | . | .
COc1cccc(CN(C)CC(=O)Nc2sc3c(c2C#N)CCC3)c1OC | . | . | . | . | . | .
Cc1ccsc1C(=O)N(Cc1cc2ccc(F)cc2nc1N1CCC(O)CC1)CC1CCCO1 (centres undefined) | / | / | / | . | / | /
CCCCNc1c(C(=O)OCC)c(C)nc2c1cnn2CC | ? | . | ? | . | . | 32µM!
CCOc1ccccc1NC(=O)CSc1c(C)cnc2c1c(=O)n(C)c(=O)n2C | / | . | / | . | . | /
C(=N\Nc1ncnc2sc3c(c12)CCC3)/c1ccncc1 | 20µM | . | ? | . | . | 10µM
O=C(NC(=S)Nc1ccc2[nH]ncc2c1)c1ccccc1 | . | . | . | . | . | .
Cc1cc2cc(CNC(=O)Nc3ccccc3)ccc2n1C | . | . | . | . | . | ?
COc1ccc(-c2csc(N3C(=O)CNC3=S)n2)cc1 | ? | . | . | . | . | ?
Cc1ccc(C)c(-c2csc(NC(=O)C3=COCCO3)n2)c1 | / | / | / | . | / | /
Cc1ccc(Cc2c(C)nc3nc(SCC(=O)NCCC(C)C)nn3c2C)cc1 | / | . | / | . | ? | /
O=S(=O)(c1cccc(C(F)(F)F)c1)N1CCN(C(=S)NCc2ccco2)CC1 | . | . | 71µM | . | . | .
COCCNC(=S)N/N=C(\C)c1ccc(-n2ccnc2)cc1 | 7.1µM | . | . | . | ? | 6.3µM
COc1ccc(Nc2nc(-c3sc(NC(C)=O)nc3C)cs2)cc1 | . | / | 40µM | / | . | .
COc1ccccc1N1CCN(c2nc3ccc(C)cc3nc2-n2nc(C)cc2C)CC1 | / | . | / | . | . | /
COc1cccc(CC(NC(C)=O)C(=O)NC2CCN(c3nc(C)cc(C)c3C#N)CC2)c1OC (centres undefined) | . | 28µM | . | . | . | .
CCc1ccccc1NC(=S)N1CCN(c2ccccc2F)CC1 | ? | . | . | . | / | 7.1µM
CN1CCN(CC(=O)c2ccccc2F)CC1 | . | . | 56µM | . | / | .
COc1cc(NC(=O)c2nn(C)c3c2COc2ccccc2-3)cc(OC)c1OC | / | . | / | . | . | /
CCCCCCC(=O)N(O)C1CC(=O)N(c2ccc(Br)cc2)C1=O (centres undefined) | ? | . | 22µM | . | . | ?
CCC12CN3CC(C)(CN(C1)C3c1c(C)[nH]c3ccccc13)C2=O (centres undefined) | / | . | / | . | . | /
CC(C)C(C(=O)NC1=NCCS1)c1ccc(Cl)cc1 (centres undefined) | ? | / | . | . | . | 4.47µM
CC1CCCCC1NC(=O)CCCn1c(=S)[nH]c2ccccc2c1=O (centres undefined) | . | ? | . | . | . | ?
